# Experimental data as given in ChEMBL document CHEMBL1156829.
# Several values for one entry are separate records, joined by “and”; a condition that tells them apart may be missing. Equal values may be shown once. Whole data set: some 5,400 compounds, median “IFI” near 2, cut for the highest 2% near 22. Many of the other results were omitted from the sample, so the highest values are more common in it than they were.
# Assay: NOVARTIS: Inhibition Frequency Index (IFI) - the number of HTS assays where a compound showed > 50% inhibition/induction, expressed as a percentage of the number of assays in which the compound was tested.
# Type: functional
row,Structure (SMILES),IFI
1,CCOC(=O)c1c(C)n(-c2ccccc2)c2ccc(O)cc12,2.54%
2,CCC1=[N+](C)c2cccc3cccc(c23)N1C,3.12%
3,COc1cc(C2C(C(=O)OCC(C)C)=C(C)NC3=C2C(=O)CC(c2ccccc2)C3)cc(Br)c1O (stereo not given),4.65%
4,O=C(Nc1ccc(C2=NCCN2)cc1)c1ccc(-c2ccc(C(=O)Nc3ccc(C4=NCCN4)cc3)cc2)cc1,4.4%
5,CN(C)c1ccc(-c2cc(-c3ccccc3)[s+]c(-c3ccccc3)c2)cc1,31.4%
6,CC[n+]1c(/C=C2\Sc3ccccc3N2CCO)ccc2cc(C)ccc21,6.35%
7,COc1ccc(/C=C(/C#N)C(=O)Nc2cccc3ccccc23)cc1,0%
8,N=c1c2ccccc2nnn1-c1ccc(C(F)(F)F)cc1,2.53%
9,COc1cc2c(OC3OCC(OC)C(OC)C3O)c3c(c(-c4ccc5c(c4)OCO5)c2cc1OC)C(=O)OC3 (stereo not given),27.7%
10,COc1ccc2cc(CNCCc3cccc(Cl)c3)c(N3CCC(=O)N(CCN(C)C)CC3)nc2c1,9.73%
11,CCc1ccc(C=NNC(=O)COc2ccc3c(c2)OCO3)cc1,0%
12,COc1cccc(N2C(=O)/C(=C/c3cccnc3)SC2=S)c1,0%
13,Cc1onc(-c2ccccc2)c1C(=O)N1CCC(CNc2c(-c3ccc(F)cc3)nc3ccccn23)CC1,5.56%
14,Clc1ccccc1-c1nc([P+](c2ccccc2)(c2ccccc2)c2ccccc2)c(N2CCOCC2)o1,25.9%
15,O=C(NN=CC(Br)=Cc1ccccc1)c1ccc(F)cc1,0%
16,CN1/C(=C\C=C\C2=[N+](C)c3ccc4ccccc4c3C2(C)C)C(C)(C)c2ccccc21,23.1%
17,CCOC(=O)c1c(-c2ccc3c(c2)OCO3)[nH]c2cccc(OC)c2c1=O,0%
18,O=C1C(N2CCCCC2)=C(N2CCCCC2)C(=O)c2ccccc21,0%
19,COc1cc(C(=O)NCCc2ccccn2)ccc1OC1CCN(CC(c2ccccc2)c2ccccc2)CC1,1.37%
20,CCN1/C(=C/c2cccc[n+]2C)C=Cc2ccccc21,8.33%
21,Cc1ccc(Nc2nc(NCc3ccccc3)c3ccccc3n2)cc1,0%
22,CCC(=O)N1CCc2cc(Br)cc(S(=O)(=O)N3CC(C)CC(C)C3)c21 (stereo not given),0%
23,CC(C)NC(=O)c1ccc2c(c1)N=C(c1ccccc1)N(C1CC1)C2,2.47%
24,Cc1ccc(S(=O)(=O)N=C2C=C(Sc3nc4ccccc4[nH]3)C(=O)c3ccccc32)cc1,12.7%
25,Clc1ccccc1Nc1nc2nonc2nc1Nc1cccc(Br)c1,15.4%

row,Structure (SMILES),IFI
1,CC(=O)Nc1c(NCc2ccccc2)c2ccccc2sc1=O,2.17%
2,COc1cccc2c1C(=O)C1C(O)=C3C(=C(O)C1C2=O)CC(O)(C(C)=NN=C1CC(C)(C)N(O)C(C)(C)C1)CC3OC1CC(C)(N)C(O)CO1 (stereo not given),21.4%
3,CCCCOc1ccc(C(=O)Oc2ccccc2-c2nc3cc(C)ccn3c2NC(C)(C)CC(C)(C)C)cc1,4.67%
4,COc1ccc(CN2CCOc3ccc(C(C)(O)CN(C)C)cc3C2)cc1C (stereo not given),0%
5,O=C(Nc1cc(C(F)(F)F)cc(C(F)(F)F)c1)Nc1ccc2nnsc2c1,12.8%
6,CCN1CCN(c2c(C(=O)c3ccccc3)cnc3cc(OC)c(OC)cc23)CC1,2.22%
7,COc1ccc(OC)c(NC(=O)c2cnn3c(C(F)(F)F)cc(-c4ccc(OC)c(OC)c4)nc23)c1,2.38%
8,O=C(C1=C(O)C(=O)N(CCCn2ccnc2)C1c1ccccc1[N+](=O)[O-])c1ccccc1 (stereo not given),0%
9,CCN(CC)c1ccc(C=NNC(=O)c2ccc(Nc3nc(-c4ccccc4)cs3)cc2)c(O)c1,27.3%
10,COc1ccc(CCNc2nc(NCCCn3ccnc3)ncc2C(=O)NCC(C)C)cc1OC,1.92%
11,CCCOC(=O)C1=C(C)NC2=C(C(=O)CC(c3ccc(OC)c(OC)c3)C2)C1c1ccc(O)c(OCC)c1 (stereo not given),0%
12,CCN1C(=Cc2ccc3c4ccoc4ccc3[n+]2CC)C=Cc2c1ccc1occc21,28.6%
13,CO[C@H]1C[C@H](C)Cc2cc(O)cc(c2)NC(=O)C(C)=CCC[C@H](OC)[C@@H](OC(N)=O)C(C)=CC(C)[C@H]1O (stereo not given in full),9.62%
14,CCOC(=O)c1ccc(NCc2c(C)[nH]c(C(=O)OCC)c2C)cc1,0%
15,CCS/C(Cl)=C(/NC(=O)c1ccccc1)[P+](c1ccccc1)(c1ccccc1)c1ccccc1,3.57%
16,CC(=O)Nc1ccc(-c2nc(-c3ccc(Oc4ccc(-c5[nH]c(-c6ccc(NC(C)=O)cc6)nc5-c5ccccc5)cc4)cc3)c(-c3ccccc3)[nH]2)cc1,1.54%
17,CCN(CC)c1scc(-c2ccc(Br)cc2)[s+]1,7.69%
18,CCCN(C(=O)Nc1c(C(C)C)cccc1C(C)C)C(CC)c1nc2ccccc2c(=O)n1-c1cccc(C)c1 (stereo not given),0.943%
19,Cc1cc(C)c2cc(CN(CCN(C)C)C(=S)NCCCN(C)C)c(=O)[nH]c2c1,3.12%
20,Cc1ccc(C)c(S(=O)(=O)N=C2C=C(SCC(=O)O)C(=O)c3ccccc32)c1,6.25%
21,O=C1C(=Nc2cccc(C(F)(F)F)c2)c2ccccc2N1CN1CCc2ccccc2C1,0%
22,CC[C@H](C)C[C@H]1CC[C@](O)([C@](C)(O)C(=O)N[C@@H]2C(=O)N3NCCC[C@@H]3C(=O)N(O)[C@@H](C)C(=O)NCC(=O)N3NCCC[C@H]3C(=O)N(O)[C@H](C)C(=O)O[C@H]2C(C)C)O[C@@H]1C,34.4%
23,CCN1C(=Cc2sc3ccc(O)cc3[n+]2CC)C=Cc2cc(C)ccc21,15.4%
24,CCCCNC1=CC(=O)C(=O)c2ccccc21,15.4%
25,CC[n+]1c(/C=C2\Sc3cc(C)ccc3N2CCO)ccc2ccccc21,15.4%

row,Structure (SMILES),IFI
1,O=C(NC(=C(Cl)Cl)[P+](c1ccccc1)(c1ccccc1)c1ccccc1)c1ccc(F)cc1,27.3%
2,C=CC1(C)CC23CC(C(OC(=O)c4ccccc4)c4ccnc5ccccc45)N2CCC13 (stereo not given),3.64%
3,O=C(Nc1nc(-c2ccccc2)cs1)c1ccccc1O,9.79%
4,Cc1cc(S(=O)(=O)NC(Cc2ccc([N+](=O)[O-])cc2)C(=O)O)c(Cl)cc1Cl (stereo not given),1.03%
5,CCN1/C(=C/c2cccc[n+]2C)C=Cc2cc(C)ccc21,15.4%
6,COc1cccc(CNc2ncnc3sc(C(=O)NCC4COCCO4)c(C)c23)c1OC (stereo not given),1%
7,Cn1c2c([n+](C)c1CCl)C(=O)c1ccccc1C2=O,35.7%
8,CN(C)c1ccc(C(=C2C=CC(=[N+](C)C)C=C2)c2ccc(N(C)C)cc2)cc1,25.7%
9,COc1ccc(Nc2nc(NN=Cc3cccc([N+](=O)[O-])c3OC)nc(Nc3ccc([N+](=O)[O-])cc3)n2)cc1,6.49%
10,Brc1ccc(C=NNc2nc3ccccc3[nH]2)cc1,9.02%
11,CC[n+]1c(/C=C/C=C2\N(C)c3ccccc3C2(C)C)n(-c2ccccc2)c2ccc(Cl)cc21,21.4%
12,CCC(/C=C1\Sc2ccc(OC)cc2N1CCCS(=O)(=O)O)=C\c1sc2ccc(OC)cc2[n+]1CCCS(=O)(=O)O,22.7%
13,Cc1ccc2ncnc(Nc3cccc(C(F)(F)F)c3)c2c1,4.41%
14,C=CCSC1=NC2(CC(c3ccccc3)c3cc(Cl)c(O)cc3O2)CC(C)(C)N1 (stereo not given),0%
15,Nc1nc(N)c2c(OCc3ccc(C(F)(F)F)cc3)cccc2n1,7.63%
16,O=S(=O)(NC1CCCC1)c1cccc2nonc12,0%
17,COc1ccc(C2=C(c3ccc(OC)cc3)C3(c4ccccc4)C(=O)C2(c2ccccc2)C2C(=O)N(c4ccc(F)cc4)C(=O)C23)cc1 (stereo not given),0%
18,CCN1C(=Cc2ccc3ccccc3[n+]2CC)C=Cc2sc3ccccc3c21,31.4%
19,CC(=O)N(C)C1=C(N2CCCCCC2)C(=O)c2ccccc2C1=O,22.5%
20,c1ccc(Oc2ccc(Nc3nc4nonc4nc3Nc3ccc(Oc4ccccc4)cc3)cc2)cc1,0%
21,C=CCSc1nc(N)c2c3c(sc2n1)CN(CCC)CC3,14%
22,c1cncc(-c2nc3cc(-c4ccc5[nH]c(-c6cccnc6)nc5c4)ccc3[nH]2)c1,5.56%
23,Cc1ccc(Nc2nc3c(N)nnc(N)c3nc2Nc2ccc(C)cc2)cc1,2.98%
24,Cc1cccc(C)c1NC(=O)N1CCN(C(=O)c2nc(-c3ccccc3)nc(C)c2C(=O)OC(C)C)CC1C (stereo not given),2.8%
25,COc1ccc(C2Nc3ccc4ccccc4c3C3=C2C(=O)CC(C)(C)C3)cc1Br (stereo not given),0%

row,Structure (SMILES),IFI
1,CCN1/C(=C/c2ccc3ccccc3[n+]2CC)Sc2c1ccc1ccccc21,24.1% and 14.3%
2,Cc1ccccc1C=NNc1nc2ccccc2[nH]1,0%
3,CCCCCCC1CCC(O)(C(C)(O)C(=O)NC2C(=O)N3NCCCC3C(=O)N(O)C(COC)C(=O)NCC(=O)N3NCCCC3C(=O)N(O)C(C)C(=O)OC2C)OC1C (stereo not given),39.3%
4,CCOC(=O)c1c(N=Cc2cccc(OC)c2O)sc2c1CCN(C)C2,0%
5,CCN1/C(=C\C=C2/SC(=S)N(c3ccccc3)C2=O)C(C)(C)c2cc(-c3ccccc3)ccc21,25%
6,CCSCCOC(=O)C1=C(C)NC2=C(C(=O)CCC2)C1c1ccc(OC)c(Br)c1 (stereo not given),2.33%
7,CCCCN(CCCC)[P+](N(CCCC)CCCC)(N(CCCC)CCCC)N(CCCC)CCCC,27.3%
8,COCCOC(=O)C1=C(C)NC2=C(C(=O)CC(c3ccc(OC)c(OC)c3)C2)C1c1ccccc1Cl (stereo not given),2.33%
9,C=CCSc1oc(-c2ccco2)nc1[P+](c1ccccc1)(c1ccccc1)c1ccccc1,23.1%
10,CCCCOc1cccc(C(=O)N(Cc2cccs2)c2ccc(OC)cc2)c1,0%
11,CC1CCCCN1CCCNc1ncc(C(=O)NCCc2ccccc2)c(NCC2CCCO2)n1 (stereo not given),3.81%
12,OC1(c2ccc3ccccc3c2)c2c(c3ccccc3c3ccccc23)C2=NCCN21 (stereo not given),3.25%
13,Cc1ccc(C=Cc2ccc(N(C)C)cc2)[n+](C)c1,15.4%
14,CC[n+]1c(/C=C2\C=Cc3cc(C)ccc3N2C)ccc2cc(C)ccc21,15.4%
15,CC(=O)N(C1=C(N(C)C)C(=O)c2ccccc2C1=O)c1ccc(Cl)c(Cl)c1,7.69%
16,CCc1ccc(-n2c(C(CC)N(CCC(C)C)C(=O)Nc3ccc(Cl)c(Cl)c3)nc3ccccc3c2=O)cc1 (stereo not given),6.67%
17,NCCC(=O)N1CC(c2ccccc2)c2ccccc2C1CN1CCCCC1 (stereo not given),4.22%
18,Cc1ccc(Cn2c(N3CCC(C(=O)NCc4ccccn4)CC3)nc3ccccc32)cc1,0%
19,Oc1ccc(-c2cncc(NCc3ccccc3)n2)cc1,0%
20,C=CCC(=O)NC1CCN(CC(O)CN(Cc2ccccc2)S(=O)(=O)c2ccccc2)C1 (stereo not given),2.91%
21,CC(=O)N(C1=C(N2CCOCC2)C(=O)c2ccccc2C1=O)c1ccc(F)cc1,24.7%
22,CN(C)CCNc1ncc(C(=O)NCc2ccccc2)c(NCCc2ccccc2)n1,1.92%
23,CCOC(=O)c1c(-c2ccc3c(c2)OCO3)[nH]c2cc(OC)ccc2c1=O,0%
24,CC[n+]1c(/C=C/C=C2\N(C)c3ccccc3C2(C)C)n(Cc2ccccc2)c2ccccc21,32.6%
25,CC(=O)N(C)C1=C(N2CCOCC2)C(=O)c2ccccc2C1=O,22.1%
